Laboratory results as given in PubChem BioAssay (NCATS).
Several values for one entry are separate records, joined by “and”; a condition that tells them apart may be missing. Equal entries are not always repeated. Values without a mark were called inactive. Inconclusive results are not listed. Activity calls are given as the source filed them. Unless noted, calls follow the shape of the dose curve; as a rule, active = well fitted curve in the direction sought with a large enough effect; inconclusive = small, poorly fitted or top-dose-only effect, or another doubt; inactive = no such curve, though single readings can be large; an effect the other way counts as inactive or inconclusive.

What was measured:
[1] = qHTS assay for small molecule activators of the nuclear factor-kappa B (NF-kB) signaling pathway (AID 651749; active = well fitted activation curve with a large enough effect in the signal ratio; the % refers to the signal ratio; also: series mostly up to about 77 µM; % of control where 0% means no effect); settings: NF-kB-bla ME-180 cells, beta-lactamase FRET ratio, 16 h; hits give high values
Outline: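 FRET-based beta-lactamase detection in ME-180 cells reports NF-kB response-element-driven transcription following overnight (16 hr) compound treatment.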

[2] = qHTS assay for small molecule disruptors of the mitochondrial membrane potential - 1 hr assay (AID 651754; calls by dose curve; also: nearly all actives have a fitted effect of over 35% in size; also: potency is read from the fitted curve at half-maximal effect)
Outline: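 In this qHTS format, a 1 hr compound treatment of HepG2 cells precedes Mito-MPS staining, and membrane potential is judged from aggregate (red) against monomer (green) fluorescence intensity.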

[3] = qHTS assay for environmental chemicals that activate the Aryl hydrocarbon Receptor (AhR) signaling pathway (AID 651777); settings: 1A2-DRE human hepatoma cells, luciferase, 24 h; activation: hits give high values; also: nearly all actives have a fitted effect of over 15% in size; also: potency is read from the fitted curve at half-maximal effect; as to activation: % of control where 0% means no effect
Outline: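 Measured luciferase activity, read 30 min after One-Glo addition at room temperature, from human hepatoma cells bearing a dioxin response element–CYP1A2 promoter reporter and exposed to compound for 24 hr at 37 C.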

[4] = biological target: Peroxisome proliferator-activated receptor alpha (Homo sapiens) (UniProt Q07869); assay: qHTS assay for small molecule agonists of the peroxisome proliferator-activated receptor alpha (PPARalpha) signaling pathway (AID 651778); settings: PathHunter PPARalpha complementation, chemiluminescence, 6 h; hits give high values; also: % of control where 0% means no effect
Sequence of Peroxisome proliferator-activated receptor alpha (Homo sapiens) (Q07869 whole entry, looked up): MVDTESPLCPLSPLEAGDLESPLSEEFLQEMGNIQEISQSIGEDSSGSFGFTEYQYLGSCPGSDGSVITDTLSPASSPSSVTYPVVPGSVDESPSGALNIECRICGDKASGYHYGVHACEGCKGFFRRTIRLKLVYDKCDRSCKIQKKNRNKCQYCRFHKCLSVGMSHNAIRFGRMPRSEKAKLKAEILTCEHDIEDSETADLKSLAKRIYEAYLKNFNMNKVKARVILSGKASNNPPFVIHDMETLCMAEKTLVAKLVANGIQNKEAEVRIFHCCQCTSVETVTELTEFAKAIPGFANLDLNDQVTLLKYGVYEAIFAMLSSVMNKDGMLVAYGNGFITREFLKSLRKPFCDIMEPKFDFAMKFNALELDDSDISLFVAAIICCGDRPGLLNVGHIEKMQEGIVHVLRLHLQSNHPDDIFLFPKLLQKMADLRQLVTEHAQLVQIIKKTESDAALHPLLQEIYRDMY
Outline: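 Chemiluminescence from complemented enzyme reported PPARalpha activation in cells after 6 hr of compound treatment at 37 C. The detection reagent was incubated for 60 min at room temperature, and compounds were scored as agonists.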

[5] = qHTS assay for small molecule agonists of the antioxidant response element (ARE) signaling pathway measured by Nrf2-dependant transcriptional activity - cell viability counter screen (AID 720653; active = well fitted curve in the direction sought with a large enough effect in the repeat runs; an effect the other way counts as inactive or inconclusive; also: % is scaled to controls: 0 for no effect and ±100 for the full control effect); settings: ARE-bla HepG2 viability, CellTiter-Glo ATP luminescence, 16 h; max response: hits give low values
Outline: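 Cytotoxicity counter screen: intracellular ATP quantified by CellTiter-Glo luminescence in the same ARE-bla HepG2 plates, after 16 h compound exposure and a 2 h beta-lactamase substrate step.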

[6] = qHTS assay for small molecule activators of the p53 signaling pathway (AID 651743; active = well fitted activation curve with a large enough effect in the signal ratio, not every such curve was filed as active; the % refers to the signal ratio; also: potency is read from the fitted curve at half-maximal effect; as to activation: series mostly up to about 92 µM; % of control where 0% means no effect); settings: HCT-116 p53RE-bla, beta-lactamase FRET ratio, 16 h; activation: hits give high values
Outline: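 A beta-lactamase reporter under p53 response element control, stably carried by HCT-116 cells, reported pathway activation. Test compounds were applied for 16 hours at 37 C, and fluorescence was measured 2 hours after adding the B/G FRET substrate.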

[7] = qHTS assay for small molecule disruptors of the mitochondrial membrane potential - 5 hr assay (AID 651755; calls by dose curve; also: nearly all actives have a fitted effect of over 40% in size; also: potency is read from the fitted curve at half-maximal effect)
Outline: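 Membrane-potential dye readout: red aggregate (540 ex/590 em) versus green monomer (490 ex/535 em) fluorescence after 30 min dye loading, following 5 hr compound exposure at 37C of overnight-plated HepG2 cells.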

[8] = biological target: Tumor necrosis factor (Homo sapiens) (UniProt P01375); assay: qHTS assay to identify small molecules that stimulate Tumor Necrosis Factor-alpha (TNF-alpha) secretion (AID 651757; active = well fitted curve in the direction sought with a large enough effect in the signal ratio; the % refers to the signal ratio; also: 0% is about no effect)
Sequence of Tumor necrosis factor (Homo sapiens) (P01375 whole entry, looked up): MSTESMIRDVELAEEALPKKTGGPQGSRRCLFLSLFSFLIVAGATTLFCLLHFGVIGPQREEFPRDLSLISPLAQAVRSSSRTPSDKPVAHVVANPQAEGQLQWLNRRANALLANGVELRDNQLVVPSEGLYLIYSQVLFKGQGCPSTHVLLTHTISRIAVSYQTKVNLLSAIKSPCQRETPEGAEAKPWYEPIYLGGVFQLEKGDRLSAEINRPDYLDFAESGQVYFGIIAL
Outline: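 Using 3000 THP-1 cells per well, compounds and controls were applied for 17 hrs at 37 C. Detection followed with two labeled anti-TNF-alpha antibodies (cryptate donor, XL665 acceptor) for 3 hr at room temperature, measured by TR-FRET.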

[9] = biological target: Nuclear receptor ROR-gamma (Homo sapiens) (UniProt P51449); assay: qHTS assay for small molecule antagonists of the retinoid-related orphan receptor gamma (ROR-gamma) signaling pathway (AID 651802); also: nearly all actives have a fitted effect of over 60% in size; also: potency is read from the fitted curve at half-maximal effect
Sequence of Nuclear receptor ROR-gamma (Homo sapiens) (P51449 whole entry, looked up): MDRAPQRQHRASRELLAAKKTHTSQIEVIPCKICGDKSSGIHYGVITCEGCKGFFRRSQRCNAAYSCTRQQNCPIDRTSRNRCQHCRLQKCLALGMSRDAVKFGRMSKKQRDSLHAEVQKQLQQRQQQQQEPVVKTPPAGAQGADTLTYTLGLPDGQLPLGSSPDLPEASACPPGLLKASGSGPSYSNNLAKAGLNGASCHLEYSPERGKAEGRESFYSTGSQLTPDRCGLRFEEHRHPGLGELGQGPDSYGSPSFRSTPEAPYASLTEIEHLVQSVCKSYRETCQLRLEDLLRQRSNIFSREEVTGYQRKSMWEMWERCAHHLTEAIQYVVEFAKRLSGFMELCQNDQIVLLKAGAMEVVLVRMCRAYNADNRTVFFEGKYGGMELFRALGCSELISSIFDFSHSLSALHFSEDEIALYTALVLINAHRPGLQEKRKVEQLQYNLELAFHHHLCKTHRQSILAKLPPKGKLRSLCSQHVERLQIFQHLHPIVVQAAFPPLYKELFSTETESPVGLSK
Outline: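 Doxycycline-induced reporter activity in engineered CHO cells (TET-inducible ROR, RORE-LUC) was measured by luminescence after 16hr compound exposure at 37C.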

[10] = qHTS for compounds that reverse cellular toxicity of Amyloid beta (A-beta) peptide in yeast: LOPAC Validation Assay (AID 720559); settings: Potency: rescue of growth toxicity;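 also: plate controls were DMSO for no effect and equimolar ferric chloride plus clioquinol rescue for full effect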
Outline: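 Medium dispensed, compounds pinned, A-beta yeast suspension added; plates held at 30 C for 48 hr; absorbance measured at 600 nm to gauge growth; values scaled between DMSO and FeCl3/clioquinol (equimolar) controls.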

[11] = qHTS for Activators of Parkin Expression: LOPAC Validation Assay (NLuc Reporter) (AID 720572)
Outline: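 Compound effects on Parkin promoter activity were measured as NanoLuc luminescence after 24 h at 37 C. The neuronal reporter line also carried FLuc, which was read first. LOPAC compounds were tested at 7 concentrations, with normalization to DMSO (0%) and positive control (100%).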

[12] = qHTS assay for small molecule agonists of the antioxidant response element (ARE) signaling pathway measured by Nrf2-dependant transcriptional activity (AID 720636; active = well fitted curve in the direction sought with a large enough effect in the repeat runs; an effect the other way counts as inactive or inconclusive; also: potency is read from the fitted curve at half-maximal effect;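 as to activation: HepG2 cells with an ARE-driven luciferase reporter; % of control where 0% means no effect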)
Outline: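 In HepG2 cells engineered with an Nrf2-responsive luciferase gene, ARE induction was quantified as luminescence after 16 hr compound treatment at 37 C.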

[13] = biological target: Tyrosine-protein kinase Yes (Homo sapiens) (UniProt P07947); assay: qHTS for small molecule inhibitors of Yes1 kinase: Primary Screen (AID 686947);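 also: plate controls were DMSO with enzyme for no effect and no-enzyme DMSO wells for full effect; nearly all actives have a fitted effect of over 60% in size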
Sequence of Tyrosine-protein kinase Yes (Homo sapiens) (P07947 whole entry, looked up): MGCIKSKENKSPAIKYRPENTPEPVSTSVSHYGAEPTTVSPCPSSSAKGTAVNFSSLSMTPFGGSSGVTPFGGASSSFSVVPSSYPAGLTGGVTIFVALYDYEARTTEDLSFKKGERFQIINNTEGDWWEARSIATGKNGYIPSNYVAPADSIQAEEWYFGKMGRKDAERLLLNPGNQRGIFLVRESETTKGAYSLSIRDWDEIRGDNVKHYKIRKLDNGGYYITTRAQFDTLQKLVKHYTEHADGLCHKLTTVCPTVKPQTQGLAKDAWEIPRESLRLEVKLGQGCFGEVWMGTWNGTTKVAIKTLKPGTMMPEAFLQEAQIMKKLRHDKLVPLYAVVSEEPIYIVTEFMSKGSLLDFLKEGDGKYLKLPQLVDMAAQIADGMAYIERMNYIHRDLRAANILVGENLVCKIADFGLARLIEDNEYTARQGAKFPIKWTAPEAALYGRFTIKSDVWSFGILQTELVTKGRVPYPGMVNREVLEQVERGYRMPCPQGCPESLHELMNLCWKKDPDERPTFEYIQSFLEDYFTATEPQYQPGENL
Outline: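 In this qHTS format, inhibition is expressed relative to DMSO controls with enzyme (maximum) and without enzyme (minimum). The 60 min room-temperature reaction uses 0.1 mM ATP, with ADP detected by luminescence.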

[14] = qHTS for small molecule inhibitors of Yes1 kinase: Counter Assay (AID 686950);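 also: no kinase present so only ADP-Glo detection of a fixed ADP amount is tested; luminescence from ADP-Glo reporting ADP in a fixed ATP and ADP mixture; series mostly up to about 77 µM; 0% = DMSO wells with ATP plus ADP and -100% = ATP-only wells without ADP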
Outline: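 ADP-Glo luminescence read after a 60 min room-temperature incubation of compound with an ATP/ADP mix (0.08 mM/0.02 mM) and no kinase, following a 20 min compound preincubation. Signal scaled between ATP+ADP (max) and 0.1 mM ATP-only (min) wells; Tris pH 7.5, Mg2+, DTT.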

[15] = qHTS for Activators of Parkin Expression: LOPAC Validation Assay (FLuc Reporter) (AID 720573)
Outline: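 Cells seeded, 24 h; compounds pinned, 7-pt dose response; 24 h at 37 C/5% CO2; volume reduced; FLuc reagent 10 min RT; luminescence read. Normalization: DMSO = 0, positive control = 100%.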

[16] = biological target: Arylsulfatase A (Homo sapiens) (UniProt P15289); assay: qHTS screen for enhancers of Arylsulfatase A (ASA1): LOPAC Validation Assay (AID 720538)
Sequence of Arylsulfatase A (Homo sapiens) (P15289 whole entry, looked up): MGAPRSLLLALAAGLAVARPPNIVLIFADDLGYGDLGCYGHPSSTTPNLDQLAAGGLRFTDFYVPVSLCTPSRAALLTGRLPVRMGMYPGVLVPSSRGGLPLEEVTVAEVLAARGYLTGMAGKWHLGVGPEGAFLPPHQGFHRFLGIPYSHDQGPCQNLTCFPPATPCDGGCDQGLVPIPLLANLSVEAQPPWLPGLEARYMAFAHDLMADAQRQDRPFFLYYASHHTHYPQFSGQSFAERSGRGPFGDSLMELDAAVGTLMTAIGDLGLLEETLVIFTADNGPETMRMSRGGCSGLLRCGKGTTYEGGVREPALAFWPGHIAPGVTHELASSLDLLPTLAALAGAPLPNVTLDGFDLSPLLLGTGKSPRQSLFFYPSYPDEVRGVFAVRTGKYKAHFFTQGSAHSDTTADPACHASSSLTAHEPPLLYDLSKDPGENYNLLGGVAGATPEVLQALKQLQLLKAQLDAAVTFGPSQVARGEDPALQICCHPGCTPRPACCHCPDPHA
Outline: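 MLD patient fibroblasts (SV40, ASA-I179S), 1536-well; adhere 6 hrs; cpd 48h, 37 degree C, 5% CO2; pNCS 0.5mM final in lysis buffer, 14h RT; stop 1N NaOH final; fluor. Ex525/Em598.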

[17] = qHTS assay to identify small molecules that stimulate interleukin-8 (IL-8) secretion (AID 651758; active = well fitted activation curve with a large enough effect in the signal ratio; the % refers to the signal ratio; also: 0% is about no effect)
Outline: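 Secreted IL-8 measured homogeneously by TR-FRET (two labelled anti-IL-8 antibodies, 1-3 h at room temperature) after a 16 h, 37 C compound treatment of THP-1 cells at 2000 cells/well.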

Nc1ccc(O)c([N+](=O)[O-])c1
activation [1]: -0.599% and -0.904%
Potency [2]: 33.5 µM (active)
activation [3]: 4.17% and 0.649%
max response [4]: -1.01% and 0.176%
max response [5]: -1.19% and -1.35%

CN(C)CCC(c1ccc(Cl)cc1)c1ccccn1 (configuration not stated)
activation [6]: -2.38%
activation [1]: -0.341%
Potency [7]: inactive
outcome [8]: inactive
activation [3]: -0.109%
max response [4]: -7.82%
Potency [9]: inactive
Potency [10]: inactive
Potency [11]: inactive
Potency [12]: inactive
max response [5]: -2.73%

O=C(OCc1ccccc1)c1ccccc1
activation [1]: 0.212%
max response [4]: -1.34%
Potency [12]: inactive
max response [5]: -0.23%

NCCO
activation [6]: -4.3%
outcome [8]: inactive
activation [3]: -0.695%
max response [4]: -2.8%
Potency [9]: inactive
Potency [12]: inactive
max response [5]: 3.76%

CC1(C)S[C@@H]2[C@H](NC(=O)[C@H](N)c3ccccc3)C(=O)N2[C@H]1C(=O)O
activation [6]: 1.65%
outcome [8]: inactive
activation [3]: 0.371%
max response [4]: -1.69%
Potency [12]: inactive
max response [5]: -0.498%

CN1[C@@H]2CC[C@H]1CC(OC(=O)C(CO)c1ccccc1)C2 (some centres not stated)
activation [3]: -1.81%
Potency [12]: inactive
max response [5]: -6.68%

COc1cc(CNC(=O)CCCC/C=C/C(C)C)ccc1O
activation [6]: -1.8% and -5.67%
activation [1]: 0.091% and 0.703%
Potency [2]: inactive
Potency [7]: inactive
outcome [8]: inactive
activation [3]: -0.69% and 1.8%
max response [4]: -1.35% and 5.82%
max response [5]: -7.9% and -5.74%

CN1CC(=O)N/C1=N/C(=O)Nc1cccc(Cl)c1
outcome [13]: inactive
outcome [14]: inactive
Potency [10]: inactive
Potency [11]: inactive
Potency [15]: inactive

C=CCc1cccc(/C=N/NC(=O)CN2CCN(Cc3ccccc3)CC2)c1O
outcome [13]: inactive
outcome [14]: inactive

O=C(Nc1ccccc1)c1cc([N+](=O)[O-])ccc1Cl
activation [6]: 4.29%
Potency [3]: 14.1 µM (active)
max response [4]: 0.605%
Potency [10]: inactive
Potency [15]: inactive
Potency [12]: 3.06 µM (active)
max response [5]: -18.4%

N=C1N=C(N)c2cc3ccccc3cc21
Potency [6]: 35.5 µM (active)
Potency [2]: 6.68 µM (active)
outcome [8]: inactive
activation [3]: 12.9%
max response [4]: -3.58%
Potency [9]: 59.6 µM (active)
Potency [12]: inactive
max response [5]: -12.6%

O=C(O)/C=C\C(=O)O
activation [6]: -1.58%
activation [1]: -0.21%
outcome [8]: inactive
max response [4]: -3.33%
Potency [9]: inactive
Potency [12]: inactive
max response [5]: -4.39%

Oc1ccccc1O
activation [6]: 25.3%
max response [4]: -0.837%
Potency [16]: inactive
Potency [10]: inactive
Potency [11]: inactive
max response [5]: -28.6%

Nc1nc2ccc([N+](=O)[O-])cc2s1
activation [1]: -0.326%
Potency [2]: 16.8 µM (active)
Potency [7]: 16.8 µM (active)
activation [3]: 8.89%
max response [4]: -11%
Potency [12]: inactive
max response [5]: -4.37%

S=c1[nH]c2ccccc2s1
activation [6]: -3.47% and -2.03%
Potency [17]: inactive
max response [4]: -10.8% and -7.19%
Potency [9]: inactive
Potency [12]: inactive
max response [5]: -14.2% and -2.08%

c1ccc2sc(SSc3nc4ccccc4s3)nc2c1
activation [6]: 1.84% and -0.504%
activation [1]: 3.06% and 1.84%
outcome [8]: inactive
activation [3]: -0.44% and 3.22%
max response [4]: -2.43% and -7.65%
Potency [9]: inactive
Potency [12]: inactive
max response [5]: -3.31% and 10.5%

O=C(O)c1cc(O)c(O)c(O)c1
activation [6]: -4.32%
activation [1]: -0.583%
Potency [2]: inactive
Potency [7]: inactive
activation [3]: -0.689%
max response [4]: -13%
Potency [9]: inactive
Potency [12]: inactive
max response [5]: -28.5%

CCCCCCCCCCCCCCCC(=O)OC(C)C
activation [6]: -1.99%
activation [1]: 0.837%
max response [4]: 0.689%
Potency [12]: inactive
max response [5]: -10.7%

CCCOC(=O)c1ccc(O)cc1
activation [6]: -1.88% and -2.94% and -1.35%
outcome [8]: inactive
Potency [17]: inactive
activation [3]: 3.41% and 2.32%
max response [4]: 0.116% and 2.06% and -4.76%
Potency [9]: inactive
Potency [12]: inactive
max response [5]: -5.7% and -1.43% and -2.37%
